The entries come from a sample that favours hits as a whole.
Marburg entry inh = Marburg virus entry inhibition. Marburg virus pseudotyped entry inhibition, cell reporter. Potency, µM (doses to about 37.8 µM), without a hit: top-dose activity change, negative = inhibition, actives largely listed as inhibitors. 300,000 compounds, 1.8% hits; calls by dose curve; tested in HEK293 cells; also: potency is read from the fitted curve at half-maximal effect; % is scaled to controls: 0 for no effect and ±100 for the full control effect
AMA1 RON2 block = AMA1-RON2 (P. falciparum) interaction inhibition. AlphaScreen AMA1-biotinylated RON2 peptide binding. Potency, µM (series often up to 58.2 µM), without a hit: top-dose activity change, negative = inhibition, actives largely listed as inhibitors. 360,000 compounds, 0.2% hits. AID 720542; active = well fitted inhibition curve with a large enough effect; inconclusive = small, poorly fitted or top-dose-only effect; inactive = no such curve, though single readings can be large or run the other way;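 also: potency is read from the fitted curve at half-maximal effect; 0% = vehicle wells and -100% = peptide control; nearly all actives have a fitted effect of over 45% in size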
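AMA1 (3D7) with his tag at 25 nM final met compounds first, then biotinylated RON2 peptide at 25 nM; detection used donor plus acceptor beads, 10 µg/mL apiece, read by AlphaScreen after 30 min at room temperature.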
Shiga inhibitor = blocks Shiga toxin action in Vero cells; Vero cells, Shiga toxin protein synthesis inhibition reporter; inhibition, % at 38.7 µM; 290,000 compounds, 9.2% hits; in the data active = inhibition mostly above about 28%, no sharp cut-off; inactive = mostly below about 43%; also: 0% is about no effect
LASV entry inh = Lassa virus entry inhibition | 300,000 compounds, 1.2% hits | Lassa virus pseudotype entry inhibition, cell reporter | Potency, µM (titrated, usually from 37.9 µM), for inactives: at the highest dose activity change, negative = inhibition, hits mostly inhibitors; calls by dose curve; tested in HEK293 cells; also: potency is read from the fitted curve at half-maximal effect; % is scaled to controls: 0 for no effect and ±100 for the full control effect; nearly all actives have a fitted effect of over 50% in size
Cycloheximide cs = counter-screen hit for Shiga toxin inhibitors, cycloheximide. cell reporter, cycloheximide protein synthesis inhibition counterscreen. AID 2314. max response, %. 300,000 compounds, 12% hits; in the data active = max response mostly above about 13%, no sharp cut-off; inactive = mostly below about 14%; also: read at 38.3 µM for the half of the compounds with a filed dose; 0% is about no effect
The depositor's hits bear a star; i = inactive; ? = inconclusive; . = not tested or not shown; + = active, no number; [ ] = another dose, or the depositor's remark.

SMILES	Marburg entry inh	AMA1 RON2 block	Shiga inhibitor	LASV entry inh	Cycloheximide cs
CCOC(=O)C1CCN(C(=O)COC(=O)c2ccc(Br)o2)CC1	3.9%[46.1 µM]	14.6%	-10.6	-1.0%	8.5
CN1CCN(C(=O)/C=C/c2ccc3c(c2)OCO3)CC1	10.2%	12.2%	37.6	0.9%	26.5*
CCOc1ccc(C(=O)N2CCc3ccccc32)cc1	.	7.9%	64.0*	.	44.5*
COCCn1c(C)cc(/C=C2/SC(=O)N(C(C)C(=O)OC)C2=O)c1C (stereo not given)	.	-4.1%	89.5*	.	53.0*
CCOC(=O)c1cc(-c2ccc(OC)cc2)n(CCC(=O)Nc2cccc(C(C)=O)c2)c1C	.	.	.	-16.7%[46.1 µM]	.
O=C(Nc1cccc(NC(=O)c2ccc(-c3ccc(Br)cc3)o2)c1)c1ccco1	?	-3.1%	92.1*	?	38.3*
O=C(OC1CC2CC1[C@H]1CCCCN1C2=O)N1CCN(C(=O)c2ccccc2)CC1 (stereo not given in full)	.	1.3%	.	.	.
COc1ccc(OCc2cc(C(=O)NCC3CCOCC3)no2)c(Cl)c1	.	8.0%	53.8*	.	50.8*
Cn1ccnc1SCC(=O)NC1CCCC1	1.1%[46.1 µM]	8.9%	-6.0	17.3%	4.8
CC(C)(C)CC(=O)NCC(c1ccc2c(c1)OCO2)N1CCN(c2ccccc2)CC1 (stereo not given)	.	.	.	-24.7%[46.1 µM]	.
CCCCn1c(C)cc2c(c1=O)C1O[C@](c3ccc(OC)cc3)(Cc3cc(OC)c(OC)cc31)O2	.	.	i	.	15.3*
Cc1ccc(Oc2ccc(/C=N/O)cn2)cc1	?	2.3%	91.2*	22.8%	41.4*
COC(CN(C)C(=O)c1cn(C)c2ccc(S(=O)(=O)N(C)C3CCCCC3)cc2c1=O)OC	.	-10.6%	-3.4	.	-0.6
Cc1ccccc1-c1nnc(SCc2ccc(F)cc2)o1	10.1%	50.4%	45.4*	?	30.2*
COc1ccc(C(CCN2CCN(c3ccccc3)CC2)c2c(O)cc(OC)cc2OC)cc1 (stereo not given)	.	?	-10.6	.	-5.1
CCN(Cc1ccccc1)S(=O)(=O)c1ccc2c(c1)CC(C)N2C(=O)C1CCC1 (stereo not given)	.	.	.	2.82µM*	.
CCOc1ccc(C(=O)N2CCC(c3nc4ccccc4o3)CC2)cc1	-16.8%[46.1 µM]	.	.	-5.3%[46.1 µM]	.
Cc1cccnc1NC(=O)Nc1ccc(F)cc1	20.7%	-19.9%	69.0*	27.7%	30.2
CCCCCCCc1nc2c(=O)n(C)c3ccccc3c2o1	-14.7%	0.4%	-8.2	8.4%	-4.5
CCc1nc2c(OCc3ccc(Cl)cc3Cl)cccn2c1N(C)C(=O)c1ccccc1F	.	-17.7%	.	.	.
COc1cccc(NC(=O)/C=C/c2ccccc2[N+](=O)[O-])c1	-23.3%	3.4%[2.32 µM]	74.2*	?	61.0*
CN(C)c1ccc(CN(C(=O)c2cc3ccccc3oc2=O)C2CCS(=O)(=O)C2)cc1 (stereo not given)	.	0.0%	62.5*	.	47.5*
Cc1ccc(N2C(=O)C(CN(C)C)C2c2ccccc2)cc1 (stereo not given)	?	-2.5%	-7.0	-6.7%	-4.3
COC(=O)c1sc(-c2ccc(C(C)(C)C)cc2)cc1NC(=O)COCC(=O)O	?	-9.9%	43.7*	-8.6%	20.5*
Cc1ccc2oc3ccccc3c(=O)c2c1	.	9.3%	.	.	.
SMILES	Marburg entry inh	AMA1 RON2 block	Shiga inhibitor	LASV entry inh	Cycloheximide cs
O=C(CSc1nnc(-c2ccc(F)cc2)o1)N1CCCc2ccccc21	-1.4%[46.1 µM]	.	.	-0.5%[46.1 µM]	.
CO[C@@H]1c2cc(F)ccc2C(=CCCOC(=O)CC=Cc2ccccc2)[C@H]1C	-24.4%[14.2 µM]	.	.	.	.
Oc1cccc2ccc(Nc3ccccn3)nc12	?	-88.6%	+	23.1µM*	113.0*
O=C(NC1CCCC1)C(c1ccncc1)N(CCCN1CCOCC1)C(=O)c1ccc(-c2ccccc2)[nH]1 (stereo not given)	.	-5.5%	-6.4	.	-1.9
COc1ccc(NC(=O)c2c(NCc3ccc(C)o3)sc3c2CCC(C)C3)cc1 (stereo not given)	.	.	.	2.2%[46.1 µM]	.
O=C(Nc1cccc(O)c1)c1cc(-c2ccccc2Cl)on1	7.08µM*	-17.4%	-11.7	5.01µM*	6.2
CC(C)(C)C(=O)OC1=CN(Cc2ccccc2)S(=O)(=O)c2ccccc21	17.4%[46.1 µM]	.	.	0.1%[46.1 µM]	.
Cc1occc1C(=O)OCC(=O)Nc1ccc(F)cc1	19.2%	4.3%	75.0	?	36.2*
CCOc1ccc(-c2nnc3sc(COc4ccccc4)nn23)cc1	4.1%	1.4%	-1.5	?	-3.2
O=C(CCCc1ccccc1)Nc1cccc([N+](=O)[O-])c1	.	-6.5%	.	.	43.6*
COc1ccccc1CNC(=O)Cn1cccc1C(=O)c1ccccc1	.	2.0%	48.3*	.	27.5
COc1ccc(C(=O)c2cc([N+](=O)[O-])ccc2N2CCN(C)CC2)cc1	7.08µM*	-11.1%	-16.9	-24.2%	-7.3
CCOC(=O)C(=CN=C(N)Nc1nc2ccccc2o1)C(=O)OCC	?	63.3%	31.4*	1.1%	13.5*
CCc1ccccc1NC(=O)Nc1ccc2c(c1)OCO2	21.8%	-0.3%	26.6	5.5%	34.7*
COC(=O)C1=C(C)NC(=O)NC1c1ccccc1 (stereo not given)	15.7%	-4.0%	9.7	0.5%	-1.2
Oc1ccc(-c2csc(Nc3ccccn3)n2)cc1	?	-6.9%	122.0*	14.6%[46.1 µM]	43.2*
COc1ccc(NC(=O)CCNS(=O)(=O)c2cccc3nonc23)c(OC)c1	-11.9%[46.1 µM]	-29.6%	-0.2	-2.2%	-5.6
Cc1ccc(NC(=O)NCCCc2ccccc2)cc1	29.8%	0.2%	83.1*	0.2%	35.3*
OC(COc1ccc(OCC(O)CN2CCCCCC2)cc1)CN1CCCCCC1 (stereo not given)	11.2µM*	0.8%	-5.8	?	-1.7
CC(=O)N1CCN(Cc2cc(=O)oc3ccccc23)CC1	.	9.3%	.	.	.
CC(=O)c1cc(C(=O)N2CCCC(C(=O)c3ccc(Cl)cc3)C2)cs1 (stereo not given)	-0.9%	-2.4%	17.7	-0.1%	4.3
CCOC(=O)c1ccc(NC(=O)CSc2nccn2C)cc1	-6.3%	9.6%	60.8	?	38.9*
Cc1ccccc1Sc1ccc([N+](=O)[O-])cn1	.	-17.8%	.	.	.
Cc1cccc(-c2noc(CCC(=O)NCCc3ccccc3)n2)c1	0.1%[46.1 µM]	-5.5%	26.4	31.3%[46.1 µM]	2.8
S=C(Nc1cccnc1)N1CCc2ccccc21	.	0.0%	-4.2	.	-0.7
SMILES	Marburg entry inh	AMA1 RON2 block	Shiga inhibitor	LASV entry inh	Cycloheximide cs
N#Cc1ccc(CN2CCN(C(=O)CNC(=O)Cc3ccccc3)CC2)cc1	-5.5%	-21.9%	.	8.8%	.
CCC(C)c1ccc(-c2cc(C(=O)OCC(=O)Nc3cc(C)on3)c3ccccc3n2)cc1 (stereo not given)	?	2.0%	24.0	1.58µM*	11.8
Nc1nc2sc3c(c2c(=O)s1)CCCC3	5.3%	-4.6%	62.7	8.5%	35.4*
Cc1cccc(-c2noc(CCc3ccccc3)n2)c1	.	112.0%	80.6*	.	39.6*
CCS(=O)(=O)N1Cc2ccccc2CC1C(=O)Nc1ccc(OC)cc1 (stereo not given)	.	0.5%	47.5	.	35.2*
COc1ccc(OC(F)(F)F)cc1CC1(C)C(=O)Nc2ccc(S(=O)(=O)NC3CCCCC3)cc21 (stereo not given)	.	0.0%	.	.	.
Cc1ccc(C2=NNC(c3cccc(F)c3)S2)cc1 (stereo not given)	.	19.6%	3.0	.	7.6

Screening results from PubChem.
